Screening data: PubChem, National Center for Advancing Translational Sciences (NCATS)
Abeta yeast res – restores growth of yeast expressing A-beta42 peptide. yeast expressing A-beta42, growth rescue, OD600, 48 h; response scale: 0% DMSO, 100% iron-clioquinol control. Potency, µM (top dose mostly 46.1 µM), actives largely listed as activators. hit rate 0.063% among 410,000. AID 1347071; note: nearly all actives have a fitted effect of over 55% in size
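Yeast growth medium received pinned compounds, then yeast cells expressing toxic A-beta were added; plates incubated at 30 C for 48 hr. Growth read as absorbance at 600 nm, normalized to DMSO and equimolar FeCl3 plus clioquinol controls.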
FUS suppressor – FUS proteinopathy suppression in yeast | S. cerevisiae FUS-expressing, growth rescue, OD600, 24 h | Potency, µM (doses to about 76.6 µM), most hits filed as activators | hit rate 0.24% among 390,000;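 note: plate controls were DMSO vehicle for no effect and reference control for full effect; nearly all actives have a fitted effect of over 55% in size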
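Cultures pregrown in 2.5% raffinose medium are shifted to minimal medium containing 2% galactose to express toxic FUS. Compounds are tested at several concentrations. After 24hr at 30C, growth is quantified at 600 nm absorbance.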
TDP-43 yeast inh – inhibitors of TDP-43 toxicity in yeast | TDP-43 expressing yeast growth rescue, BacTiter-Glo, 24 h | Potency, µM (top dose mostly 46.1 µM), for the others: at the highest dose growth rescue (activation), actives largely listed as activators | hit rate 1.8% among 410,000 | AID 652104; note: % of control where 0% means no effect; nearly all actives have a fitted effect of over 50% in size
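Galactose-induced TDP-43 yeast, OD600=0.02, compound pinned; 24 hr, 30 deg C; BacTiter-Glo luminescence for growth. Inhibitors of TDP-43 toxicity read as activators.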
aSyn yeast inh – rescues yeast growth from alpha-synuclein toxicity; hit rate 0.14% among 370,000; Potency, µM (highest dose often 46.1 µM), inactives show at the top dose growth rescue (activation), hits mostly activators; AID 652106; Yeast expressing alpha-synuclein, growth rescue, BacTiter-Glo, 24 h; note: % of control where 0% means no effect; nearly all actives have a fitted effect of over 65% in size
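Readout is rescue of growth in alpha-synuclein-expressing yeast, so inhibitors of toxicity appear as activators. Growth after 24 hr at 30 deg C in galactose medium is quantified by luminescence.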
Starred values were filed as active, the others as inactive; [ ] = remark or other dose. Shown are actives, neighbours in structure and some others; about 2.1% of the full set was active somewhere. Calls come from the whole dose curve; as a rule, active = well fitted curve in the direction sought with a large enough effect; inconclusive = small, poorly fitted or top-dose-only effect, or another doubt; inactive = no such curve, though single readings can be large; an effect the other way counts as inactive or inconclusive. Potency is the fitted concentration of half-maximal effect.

Screening CC(=O)c1cc(-c2cccc(Cl)c2O)c(=O)n2c1CCC2 returned FUS suppressor inactive.
For CCOC(=O)N1CCN(C(=O)C[C@H]2C[C@@]3(C(=O)OC)C(=C[C@H](C(C)C)O[C@@H]3C3CC3)N(CCc3ccc(OC)c(OC)c3)C2=O)CC1 the results were FUS suppressor inactive.
For O=S(=O)(NCCOc1ccccc1F)c1ccc(Cl)cc1F the results were Abeta yeast res inactive, FUS suppressor inactive, TDP-43 yeast inh 22µM* and aSyn yeast inh 5%.
Screening c1nc(NCC2CC2)c2cc(-c3ccc4c(c3)OCO4)ccc2n1 returned FUS suppressor inactive.
Screening O=C(Nc1ccc(Cl)c(Cl)c1)C1CCCN1S(=O)(=O)c1cccc2cccnc12 (configuration not stated) returned FUS suppressor inactive.
`O=C1Cc2cc([N+](=O)[O-])ccc2N1c1c(Cl)cccc1Cl` gave Abeta yeast res inactive, FUS suppressor inactive, TDP-43 yeast inh 20µM* and aSyn yeast inh 3%.
`O=C(CSc1ncc(-c2ccccc2)[nH]1)Nc1ccc(Cl)cc1` gave Abeta yeast res inactive, FUS suppressor inactive and TDP-43 yeast inh 22µM*.
Screening O=[N+]([O-])/C=C/c1cn(Cc2ccc(Cl)cc2)c2ccccc12 returned Abeta yeast res inactive, FUS suppressor inactive, TDP-43 yeast inh 4% and aSyn yeast inh 1%.
CC(C)(C)c1ccc(OCCNCc2ccccc2)cc1 was read as Abeta yeast res inactive, FUS suppressor inactive, TDP-43 yeast inh 0% and aSyn yeast inh -13%.
`O=[N+]([O-])c1ccc(-c2nc(Cl)c3c(n2)CCCC3)o1` gave Abeta yeast res inactive, FUS suppressor inactive, TDP-43 yeast inh 7.1µM* and aSyn yeast inh -6%.
Cn1c2ccccc2c(=O)c2ccc(NCc3ccc4c(c3)OCO4)cc21 was read as Abeta yeast res inactive, FUS suppressor inactive, TDP-43 yeast inh 16µM* and aSyn yeast inh -19%.
Screening COc1ccc(N2CCN(Cc3nnc(-c4cccc(Br)c4)o3)CC2)cc1 returned Abeta yeast res inactive, FUS suppressor inactive and TDP-43 yeast inh 24%.
Screening Cc1ccc(-c2csc(N/N=C/c3ccco3)n2)cc1 returned Abeta yeast res inactive, FUS suppressor inconclusive, TDP-43 yeast inh 7% and aSyn yeast inh -18%.
COc1cccc(CNC(=O)c2nn(C)c3c2CSc2ccccc2-3)c1 was read as Abeta yeast res inactive, FUS suppressor inconclusive and TDP-43 yeast inh 18µM*.
CC(=O)c1ccccc1OC(=O)c1ccc([N+](=O)[O-])o1 was read as Abeta yeast res inactive, FUS suppressor inactive, TDP-43 yeast inh 10µM* and aSyn yeast inh inconclusive.
CC(=O)Nc1cccc(C(=O)OCc2ccccc2)c1 was read as Abeta yeast res inactive, FUS suppressor inactive, TDP-43 yeast inh 13µM* and aSyn yeast inh -7%.
For O=C1CN(C(=O)c2ccc(S(=O)(=O)N3CCCCC3)cc2)C(c2ccc(F)cc2)c2cc(Br)ccc2N1 (configuration not stated) the results were Abeta yeast res inactive, FUS suppressor 18µM* and TDP-43 yeast inh 10%.
For CC(C)(C)c1ccc(S(=O)(=O)N2CCCC(C(=O)NCc3cccs3)C2)cc1 (configuration not stated) the results were FUS suppressor inactive.
COC(=O)c1ccc(C2Nc3c(C)cccc3-c3cc(C)nn32)cc1 (configuration not stated) was read as Abeta yeast res inactive, FUS suppressor inconclusive and TDP-43 yeast inh 13µM*.
O=C(NCc1cccs1)c1cccc2c(-c3cccnc3)coc12 was read as Abeta yeast res inactive, FUS suppressor inactive, TDP-43 yeast inh 18µM* and aSyn yeast inh 3%.
`Cc1noc2ncnc(Sc3ccc(Br)cc3)c12` gave Abeta yeast res inactive, FUS suppressor inactive, TDP-43 yeast inh 5.6µM* and aSyn yeast inh -11%.
`CC1=Nc2cc(C(=O)O)ccc2Sc2c(C)ccc(C)c21` gave Abeta yeast res inactive, FUS suppressor inactive, TDP-43 yeast inh 25µM* and aSyn yeast inh 7%.
For CCOC(=O)c1c(C(C)(C)C)oc2ccc(O)cc12 the results were Abeta yeast res inactive, FUS suppressor inactive, TDP-43 yeast inh 18µM* and aSyn yeast inh 10%.
COc1ccc2ncc(S(=O)(=O)c3ccccc3)c(N3CCN(c4ccccc4)CC3)c2c1 was read as Abeta yeast res inactive, FUS suppressor inactive, TDP-43 yeast inh 16µM* and aSyn yeast inh inconclusive.
Screening CC(=O)c1cccc(NC(=O)C2(C)Cc3c(-c4cccc(C(F)(F)F)c4)ccnc3O2)c1 (configuration not stated) returned Abeta yeast res inactive, FUS suppressor inconclusive, TDP-43 yeast inh 35µM* and aSyn yeast inh inconclusive.
Screening CCC(C)(C)n1nnnc1C(c1cc2cc(C)cc(C)c2[nH]c1=O)N1CCCC1 (configuration not stated) returned Abeta yeast res inactive, FUS suppressor 25µM*, TDP-43 yeast inh -16% and aSyn yeast inh -3%.
CCc1ccccc1NC(=O)Cn1nnc(C(=O)NCc2ccco2)c1N was read as Abeta yeast res inactive, FUS suppressor inactive and TDP-43 yeast inh 6%.
Screening O=C(c1ccc(N2CCCC2=O)cc1)N1CCN(c2ccccc2Cl)CC1 returned Abeta yeast res inactive, FUS suppressor inactive, TDP-43 yeast inh 16µM* and aSyn yeast inh 5%[1.84 µM].
For CCCCc1ccccc1NC(=S)NC1CCCC1 the results were Abeta yeast res 7.1µM*, FUS suppressor inactive, TDP-43 yeast inh -10% and aSyn yeast inh -5%.
Screening Cc1cc(C)nc(Nc2cccc(C(F)(F)F)c2)n1 returned Abeta yeast res inactive, FUS suppressor inactive, TDP-43 yeast inh inconclusive and aSyn yeast inh -13%.
For O=C(OCCn1c(=S)sc2ccccc21)c1ccccc1 the results were Abeta yeast res inactive, TDP-43 yeast inh 11µM* and aSyn yeast inh 1%.
Screening COc1ccc(NC(=O)N2CCCc3ccccc32)cc1 returned Abeta yeast res inactive, FUS suppressor inactive, TDP-43 yeast inh 16% and aSyn yeast inh -1%.
For Cc1cccc(Cn2cc(/C=C/[N+](=O)[O-])c3ccccc32)c1 the results were Abeta yeast res inactive, FUS suppressor inactive, TDP-43 yeast inh 14µM* and aSyn yeast inh -16%.
For Cc1ccc(C2=CC(=O)C[C@H](c3ccc(Cl)cc3)C2)cc1 the results were Abeta yeast res inactive, FUS suppressor inactive, TDP-43 yeast inh 16µM* and aSyn yeast inh 4%.
